Among the data in PubChem BioAssay (NCI) are growth values, retold here.

Several values for one entry are separate records, joined by “and”; a condition that tells them apart may be missing. Equal entries are not always repeated. About 83,000 compounds went through this panel and 20% of them were active in at least one assay; those are over-represented in the sample as a whole.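 Testing used 96-well plates and a 48-hour single-concentration exposure. Example: -40 means 40% of the starting cells died.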 Some structures have more than one record in an assay (separate samples or runs), and their calls can disagree. Activity calls are given as the source filed them. The calls were made as follows: active = growth percent below 10; inactive = the rest.

This experiment relates to MDA-MB-468 breast. In words: NCI-60 one-dose screen, 48 h (100 = growth as untreated, 0 = no growth, -100 = all killed). The following applies: 10 µM unless noted.
Turning to `FC(F)(F)c1ccc(Cn2cc(CSc3nc4ccccc4s3)nn2)cc1`, the growth is 98.7% (inactive). The result for `O=C(NC(Cc1ccc(O)cc1)C(=O)N=Nc1c(O)[nH]c2ccccc12)c1ccccc1` (stereo not given) reads 109% (inactive); that for `CC1(C)OC2=C(CC1Br)C(=O)C(=O)c1ccccc12` (stereo not given), -87.1% (active). In the case of `Cc1ccc2c(c1)C13C(=C2Br)CCCN1C(=O)c1ccccc13` (stereo not given), the growth is 69.8% (inactive).

Regarding `O=C(CCCCCCc1nc2ccc(Br)cc2[nH]1)NO`, the growth was -1.04% (active).

For the compound `O=C(CCCCCCC(=O)Nc1ccc2c(c1)/C(=C/c1ccc[nH]1)C(=O)N2)NO`, the growth was 22.9% (inactive). In the case of `O=C(OCc1ccc2c(Cl)cc(Cl)c(O)c2n1)N1CCNCC1`, the growth was 33.6% (inactive). The result for `CCOc1cc2c(Cl)ncnc2c(OCC)c1OCC` reads -51.3% (active); that for `CCOC(=O)Cn1c(O)c(N=Nc2ccc(S(N)(=O)=O)cc2)c2cc(Br)ccc21`, 96.4% (inactive); that for `C=CCn1c(SCC(=O)Nc2ccc(C(=O)/C=C/c3cc(OC)c(OC)c(OC)c3)cc2)nnc1-c1cc(-c2ccc(Cl)cc2)nc2ccccc12`, 108% (inactive). Turning to `CO[C@]12C=C/C(=C(/C(=O)OCc3cccnc3)C(=O)CCCCCCCC[C@]3(OC)C=C/C(=C(/C(=O)OCc4cccnc4)C(=O)CCCCCCCC1)O3)O2`, the growth is -50.5% (active). For `CCN1C(=O)N(CC)C2C1NC(=S)N2/N=C/C=C/c1ccccc1OC` (stereo not given), the growth was -0.348% (active). In the case of `Cc1ccc(NC(=O)CCl)cc1Cl`, the growth was 108% (inactive).

For the compound `COC(=O)/C=C/c1cc(OC(C)=O)c2c(c1)[C@@H](C(=O)OC)[C@H](c1ccc(OC(C)=O)c(OC(C)=O)c1)O2`, the growth is -1.27% (active). The result for `CN(C)c1ccc(-c2c(C#N)c(N)nn2C(=O)c2ccc(NC(=O)c3ccccn3)cc2)cc1` reads 119% (inactive); that for `COc1ccc(OC)c(/C=C2\Oc3cc(OCCN4CCCC4)ccc3C2=O)c1`, 98.9% (inactive); that for `COc1cccc(CNc2cccc3cn[nH]c23)c1O`, 80.6% (inactive). The figure for `CC1=C(/C=C/C(C)=C/C=C/C(C)=C/C=N/NC(=S)NC(=S)N/N=C/C=C(C)/C=C/C=C(C)/C=C/C2=C(C)CCCC2(C)C)C(C)(C)CCC1` is 10.1% (inactive) and -26.7% (active). The result for `COc1ccc(-c2nn(-c3ccccc3)cc2/C=C/C(=O)c2ccc(NC(=O)CCCCCCC(=O)NO)cc2)cc1` reads 92.8% (inactive); that for `NS(=O)(=O)c1ccc(Nc2nc(SCc3ccccc3)nc3ccccc23)cc1`, 65.4% (inactive). With `CCOc1nc(-c2ccccc2)cc2c(O)c(C(=O)N/N=C/c3ccc(OC)cc3)[nH]c(=O)c12`, the growth was 61.9% (inactive).

For `Cc1nc(NC(=O)N2CCC[C@H]2C(N)=O)sc1-c1ccnc(C(C)(C)C(F)(F)F)c1`, the growth was 6.59% (active). The result for `Cc1cnc(SCc2ccc(Cl)cc2)[nH]c1=S` reads 110% (inactive); that for `O=S(=O)(c1ccccc1)N1CCCN(c2nc(-c3ccccc3)nc3nc(-c4ccccc4)oc23)CC1`, 116% (inactive); that for `COc1ccc(/C(C)=C(\c2ccc(Cl)cc2)c2ccc(OCCN3CCCCCC3)cc2)cc1F`, 35.3% (inactive). With `Cc1cc(Cl)nc(N(CCCNc2ccnc3cc(Cl)ccc23)Cc2ccco2)n1`, the growth was 0.466% (active). As for `CC(C)C1(C(C)C)NC(=O)NC1=O`, the growth was 101% (inactive).

Consider `O=c1[nH][nH]c(-c2ccc(F)cc2)c1-c1nc2ccccc2s1`, for which the growth is 100% (inactive).

On to `CCOc1cc2c(cc1OCC)C(c1cc(C)c(O)c(C)c1)NCC2` (stereo not given), for which the growth is 102% (inactive).

Take `COc1cc2c(c(OC)c1OC)CCc1cnoc1-2`: the growth was 83.8% (inactive).

In the case of `COc1ccc(/C=c2\sc3n(c2=O)NC2C(N=3)N(C)C(=O)N2C)cc1` (stereo not given), the growth was 99% (inactive). Regarding `Cc1ccc(C(=O)CSc2nc(-c3ccc(Br)cc3)c(C#N)c(=O)[nH]2)cc1`, the growth is 92.2% (inactive). The figure for `N#Cc1c(-c2ccc(Br)cc2)cc(-c2c[nH]c3ccccc23)nc1N` is 7.56% (active). With `CCOC(=O)c1c2c(n3ccc(NC(=O)CCN4CCOCC4)cc13)C(=O)c1ncccc1C2=O`, the growth is 49.7% (inactive). The figure for `O=NN(CC(=O)NNc1ccccc1)CC(=O)NNc1ccccc1` is 77.7% (inactive). Regarding `O=[N+]([O-])c1cccc(/C=N/NC(=S)NC23CC4CC(CC(C4)C2)C3)c1`, the growth was 82.1% (inactive).

`O=C(O)c1ccc(-n2c(=O)c3ccccc3c3ccccc3c2=O)cc1`: the growth is 105% (inactive).

Consider `O=C(/C=C/c1ccccc1)c1ccc2ccccc2c1`, for which the growth is 47.8% (inactive).

Take `Brc1ccccc1Cn1c(-c2cncs2)nc2ccccc21`: the growth is 61.8% (inactive). As to `COc1ccc(/C=C/C(=O)CCC(=O)O)cc1OC`, the growth is 113% (inactive).
